m-calpain inh: inhibitors of pig calpain II, primary screen, biochemical, fluorogenic peptide substrate, 1536-well. AID 1236, 2008. 220,000 compounds, 0.37% hits. inhibition, % at 16 µM. purified calpain II, 30 min;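 active = inhibition above about 50%, limit read from the data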
WT yeast gro inh: growth inhibition of WT strain, primary screen, mitochondrial fusion inhibitor project, WT and mutant strains, chemical genetic | mitochondrial fusion phenotypic screen | inhibition, % at 10 µM | 190,000 compounds, 2.1% hits | AID 1362, 2008; in the data active = inhibition above about 58%; tested in S. cerevisiae
Lmaj promast: Leishmania major promastigote growth inhibition, primary screen | inhibition, % at 10 µM | Leishmania major promastigotes, resazurin fluorescence viability | 200,000 compounds, 9% hits; in the data active = inhibition above about 50%;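 note: promastigotes grown with compound for 44 hours at 28 °C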
ROMK primary: ROMK potassium channel modulators, primary screen, cell-based, thallium flux, MLSMR library; 130,000 compounds, 2% hits; ATP-sensitive inward rectifier potassium channel 1 (Homo sapiens), P48048; B-score at 10 µM; Tet-inducible ROMK, thallium flux fluorescence; actives lie on both sides;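 active = signal ratio slope over the read window, or its plate-corrected B-score, at least 3 SD from the plate mean, either direction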;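 note: B-score of the F/F0 ratio slope over 7 to 12 s after thallium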
Target sequence (P48048 whole entry, looked up): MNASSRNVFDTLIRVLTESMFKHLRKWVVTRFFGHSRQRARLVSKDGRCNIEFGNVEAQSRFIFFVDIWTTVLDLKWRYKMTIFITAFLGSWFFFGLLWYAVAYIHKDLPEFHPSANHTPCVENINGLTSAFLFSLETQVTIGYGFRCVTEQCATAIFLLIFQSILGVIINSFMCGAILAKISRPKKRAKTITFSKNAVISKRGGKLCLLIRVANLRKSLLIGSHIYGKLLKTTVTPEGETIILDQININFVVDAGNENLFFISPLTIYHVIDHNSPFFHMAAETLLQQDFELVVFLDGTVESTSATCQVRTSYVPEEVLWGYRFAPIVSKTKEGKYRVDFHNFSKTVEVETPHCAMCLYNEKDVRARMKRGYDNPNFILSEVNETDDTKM
KCC2 mod: KCC2 cotransporter modulators, thallium flux, primary screen, cell-based, HEK293 KCC2, FluoZin-2 fluorescence, MLSMR; Solute carrier family 12 member 5 (Homo sapiens), Q9H2X9; KCC2 cells, thallium flux FluoZin-2 fluorescence; B-score of Tl+ flux slope (higher = more flux/activation; lower = inhibition) at 10 µM; 190,000 compounds, 2.2% hits;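 active = thallium flux slope and its plate-corrected score both differing from the plate sample mean at a set confidence after two filtering rounds, in either direction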;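 note: slope of fluorescence scaled to starting intensity during 10 to 20 s after thallium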
A number is an active result; . = inactive; / = no result given. Only some compounds are listed: those with a hit (about 12% of all), similar ones and a draw of the others.

SMILES | m-calpain inh | WT yeast gro inh | Lmaj promast | ROMK primary | KCC2 mod
c1ccc(-c2ccc(OCCCNC3CCCC3)cc2)cc1 | . | . | 100.4 | . | .
O=C(c1ccco1)N1CCN(C(c2cccs2)c2nnnn2C2CCCCC2)CC1 (stereo not given) | . | . | 60 | . | /
CCN(CC#CCC(O)(c1ccccc1)c1ccccc1)C(C)C | . | . | 87.0 | . | .
Oc1ccc(C[C@@H]2CNC(=S)N2CCCCC2CCCCC2)cc1 | 51.0 | 91.0 | . | / | .
CCOc1ccc(C2C(C#N)=C(N)N(c3sc4c(c3C#N)CCCC4)C3=C2C(=O)CCC3)cc1 (stereo not given) | . | . | 57.4 | . | .
O=C(Nc1ccccc1N1CCCCC1)c1cccc([N+](=O)[O-])c1 | . | 78 | . | . | .
Cc1c(Br)c([N+](=O)[O-])nn1CC(=O)N(C)Cc1ccccc1 | . | . | . | . | .
Cc1sc2nc(SCC(=O)N(C)C)[nH]c(=O)c2c1C | . | . | . | . | .
CC(=O)Nc1ccc(CN2CCCCCCC2)cc1 | . | . | . | / | .
CC(C)Oc1ccc(C(=O)Nc2ccc(N3CCCCC3)cc2)cc1 | . | . | 50.9 | . | .
CC(C)Cc1nc(SCc2cccnc2)c2c(=O)n(C)c(=O)n(C)c2n1 | . | . | 96 | . | .
Cc1ccc(NC(=O)CSCC(=O)N2c3ccccc3CCc3ccccc32)cc1 | . | . | 66.5 | . | .
Cc1ccc(CC(=O)c2ccc(Cl)cc2)cc1 | . | / | / | / | .
COc1ccc(C(c2c(N)[nH]c(=S)[nH]c2=O)c2c(N)[nH]c(=S)[nH]c2=O)cc1 | . | / | / | . | .
COc1ccc2cc3cc(C(=O)NCC4CCCO4)oc3nc2c1 (stereo not given) | . | . | 79 | / | .
CN1CCN(Cc2c(O)ccc3cc(Br)ccc23)CC1 | . | . | . | . | .
CCCCS/C(=C(/C#N)C(N)=O)c1cc2c([nH]1)CCCC2 | . | . | 50.7 | . | /
CSC1=NCCN1C(=O)C12CC3CC(CC(C3)C1)C2 | . | . | 51 | . | .
CCCC1=C(C(=O)OCC)C(c2cccs2)n2ncnc2N1 (stereo not given) | . | / | / | / | .
CCCc1sc(N/N=C/c2ccccn2)nc1-c1ccc(Br)cc1 | . | 65 | 97 | / | /
COc1ccc(-c2csc(C3=C(O)CN(Cc4ccc(Cl)cc4)C3=N)n2)cc1OC | . | . | 57.6 | . | .
CC1(C)CC(=O)C(C=NCC2CCN(C(=S)Nc3ccccc3)CC2)=C(O)C1 | . | / | / | / | .
O=C(Nc1ccc(N2CCCCC2)cc1)c1cc([N+](=O)[O-])cc([N+](=O)[O-])c1 | . | . | 65.6 | . | /
O=c1c2sccc2nc(SCc2cc(=O)n3cc(Br)ccc3n2)n1Cc1ccccn1 | . | . | 55 | . | .
COc1ccc(C(CC(=O)NCc2ccccc2)Sc2n[nH]c(-c3ccccc3)n2)cc1 (stereo not given) | . | . | . | / | .
SMILES | m-calpain inh | WT yeast gro inh | Lmaj promast | ROMK primary | KCC2 mod
Cc1nnc(SCC(=O)NNC(=O)c2ccccc2)n1-c1ccccc1 | . | . | 66 | . | .
Cc1csc(NC(=O)c2cc3c(s2)-c2ccccc2OC3)n1 | . | . | . | / | .
O=c1ccnc2n1COCS2 | . | / | / | / | .
CN(c1ccc(C(=O)NCCSCc2ccccc2)cc1)S(=O)(=O)c1ccccc1 | . | . | 82.4 | . | .
Cc1ccccc1NC(NC(=O)c1cccs1)C(Cl)(Cl)Cl (stereo not given) | . | . | 72.4 | / | .
NS(=O)(=O)c1cccnc1Nc1cccc(Cl)c1Cl | . | . | . | . | .
O=C1ON=C(c2ccccc2)/C1=C/c1ccc(-c2ccccc2[N+](=O)[O-])o1 | . | . | 100 | . | .
CCC1CSC(Nc2ccc(C(=O)/C=C/c3ccc(Br)cc3)cc2)=N1 (stereo not given) | . | . | 97.5 | . | .
COC(=O)c1ccccc1NC(=S)NC(=O)c1ccccc1 | . | . | . | / | /
CCn1c(O)c(/C=N/N=C/c2ccccc2)c2ccc(C3=NNC(=O)CC3)cc21 | . | . | 89 | . | .
CCCCCNCc1ccc(Br)cc1 | . | . | 86.9 | . | .
CC[N+]1(CC)CC2CCC(C)(C1)C2(C)C (stereo not given) | . | . | . | . | .
COc1ccc(CC2(CO)CCN(C(C)COc3ccccc3)CC2)cc1 (stereo not given) | . | . | 79 | / | .
CCOc1ccc2oc(C(=O)NC3CC(C)(C)NC(C)(C)C3)c(C)c2c1 | . | . | 82 | . | .
Cc1cc(N/N=C/c2ccccc2Cl)nc(NCc2ccccc2)n1 | . | . | 86.4 | / | .
O=C1Nc2ccccc2N(O)N1c1cc(-c2ccccc2)[nH]n1 | . | . | . | . | .
Cc1ncsc1CCOC(=O)c1cccnc1 | . | . | . | . | /
CC(C)(C)C1(O)CC(C(F)(F)F)=NN1C(=O)CCc1ccccc1 (stereo not given) | . | . | . | . | .
Cc1ccc(S(=O)(=O)Nc2cccc3ncccc23)s1 | . | 71 | 100 | . | 52
CC(C)N1CCN(Cc2cccn2-c2ccccn2)CC1CCO (stereo not given) | . | . | . | . | .
COCCn1c(SCC(=O)N2CCc3ccccc3C2)nc2cc(Cl)ccc2c1=O | . | . | 60 | . | .
Cc1c(Cl)c(C(F)(F)F)nn1CC(=O)NCc1ccco1 | . | . | . | . | .
Cc1ccc(SCC(=O)N2CCOCC2)cc1 | . | . | . | / | .
c1ccc(N2CCN(c3ccccc3)C2c2ccncc2)cc1 | . | . | 82 | / | .
COc1cc(OC)cc(-c2n[nH]c(=S)n2-c2ccc3c(c2)OCCO3)c1 | . | . | 71 | . | .
SMILES | m-calpain inh | WT yeast gro inh | Lmaj promast | ROMK primary | KCC2 mod
COCCN1C=C(C(=O)OC)C(c2cc(Br)c(OC)c(OC)c2)C(C(=O)OC)=C1 | . | . | 99.9 | / | .
Cc1ccc(S(C)(=O)=O)cc1S(=O)(=O)Nc1ccccc1 | . | . | 50.0 | . | .
Cc1ccc(S(=O)(=O)N(C)C)cc1NC(=O)CN1C(=O)NC2(CCCc3ccccc32)C1=O (stereo not given) | . | . | 72 | . | .
CCn1cc(CNCc2ccc(OCC(O)CN(C)Cc3ccccc3)cc2)cn1 (stereo not given) | . | . | 88.0 | . | .
O=C(O)c1ccccc1N/N=C/c1c(Sc2nnnn2-c2ccccc2)nc2ccccn2c1=O | . | / | / | / | .
Cc1cc(-n2c(SCCC#N)nnc2-c2cccnc2)ccc1Cl | . | . | . | . | .

Screening results (PubChem BioAssay)
